Only some compounds are listed: those with a hit (about 17% of all), similar ones and a draw of the others.
HT1080-NT tox = kills 2HG-producing HT-1080-NT fibrosarcoma cells; AID 686970; 360,000 compounds, 1.6% hits; HT-1080-NT fibrosarcoma viability, CellTiter-Glo ATP luminescence, 48 h; Potency, µM (top dose mostly 46.1 µM), usual class: cytotoxic;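 note: NT is the 2HG producing partner of a matched IDH1 knockdown line; nearly all actives have a fitted effect of over 55% in size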
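Compounds were tested in concentration-response format on HT-1080-NT cells for 48 hours at 37 degrees C. Cell viability came from CellTiter-Glo luminescence; curves were classified by r2, response magnitude and activity.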
DT40 TDP1 no CPT = qHTS for Inhibitors of human tyrosyl-DNA phosphodiesterase 1 (TDP1): qHTS in cells in absence of CPT. DT40 Tdp1-/- hTDP1 cells, no CPT, ATP luminescence, 48 h. Potency, µM (highest dose often 46.2 µM), actives largely listed as inhibitors. 420,000 compounds, 15% hits; note: nearly all actives have a fitted effect of over 55% in size
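Stably hTDP1-transfected Tdp1-null chicken DT40 cells were treated with library compounds minus camptothecin and grown for at least 48 hr at 37 °C, after which cellular ATP was quantified by luminescence.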
TDP1 cell CPT = growth inhibition of DT40 Tdp1-/-;hTDP1 cells with camptothecin (screen for TDP1 inhibitors); chicken DT40 Tdp1-/-;hTDP1 cells + 20 nM CPT, ATP luminescence, 48 h; Potency, µM (doses to about 46.2 µM), hits mostly inhibitors; 420,000 compounds, 12% hits; note: nearly all actives have a fitted effect of over 55% in size
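Chicken DT40 Tdp1-/- cells stably complemented with human TDP1 were seeded at 400 cells/well in medium containing 20 nM camptothecin, exposed to pin-transferred compounds, and grown at 37 °C for at least 48 hr. Viability was read as ATP luminescence.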
HepG2 tox = HepG2 cytotoxicity, counter-screen for TGF-b inhibitors. HepG2 CAGA-GFP viability, ATP luminescence, 18 h. Potency, µM (titrated, usually from 46.1 µM), hits mostly cytotoxic. 410,000 compounds, 0.76% hits. AID 588856
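CellTiter-Glo luminescence gave cytotoxicity after 18 hours at 37 degrees C. The cells were HepG2 CAGA-GFP in 1% FBS DMEM, stimulated with 500 pg/mL TGF-beta after compound addition. %Activity was normalised to no-cell wells (complete cell-killing) and DMSO (no toxicity), and curves were fitted and classified.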
TGFb inhibitor = TGF-b pathway inhibition; HepG2 CAGA-GFP TGF-b/SMAD3 reporter, GFP fluorescence, 18 h; TGF-beta stimulated, 500 pg/mL final; Potency, µM (doses to about 46.1 µM), actives largely listed as inhibitors; 410,000 compounds, 1.2% hits; AID 588855; note: nearly all actives have a fitted effect of over 65% in size
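GFP signal (ex488/em500-530) from TGF-beta-stimulated HEPG2 CAGA-GFP cells, 500 pg/mL final, 18 h at 37 degrees C in DMEM plus 1% FBS, normalized to unstimulated and DMSO-stimulated controls.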
HT1080 IDH1KD tx = toxicity to HT-1080 IDH1 knockdown cells (counter line); Potency, µM (series often up to 46.1 µM), usual class: cytotoxic; AID 686971; HT-1080 IDH1 knockdown viability, ATP luminescence, 48 h; 360,000 compounds, 2% hits
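After a 2 h attachment period, IDH1KD HT-1080 cells took pin-transferred compound for 48 h at 37 °C; ATP-based luminescence after 10 min room-temperature reagent incubation reported viability.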
Hits are given with their value; – = inactive; ? = inconclusive; · = no result shown; ! = a repeat was not active; [ ] = dose if it differs, or a comment. Calls come from the whole dose curve; as a rule, active = well fitted curve in the direction sought with a large enough effect; inconclusive = small, poorly fitted or top-dose-only effect, or another doubt; inactive = no such curve, though single readings can be large; an effect the other way counts as inactive or inconclusive.

SMILES	HT1080-NT tox	DT40 TDP1 no CPT	TDP1 cell CPT	HepG2 tox	TGFb inhibitor	HT1080 IDH1KD tx
CC(C(=O)NC(N)=O)N1C(=O)NC(c2ccccc2)(c2ccccc2)C1=O (centres undefined)	–	–	–	–	–	–
Cc1noc(C)c1C(=O)N1CCC2(CC1)CN(Cc1cc(C(F)(F)F)cc(C(F)(F)F)c1)C2	·	–	–	·	·	·
COc1ccc2c(c1OC)C(=O)O[C@H]2C1c2c(cc3c(c2OC)OCO3)CCN1C (some centres undefined)	·	?	16µM!	·	·	·
COc1ccc(C)cc1NC(=O)C(=O)NCC(c1cccnc1)N1CCc2ccccc21 (centres undefined)	·	15µM	?	–	–	·
COc1cc(OC)c(NC(=O)c2ccccc2F)cc1Cl	–	–	–	–	–	–
O=S(=O)(NCc1nc(N2CCCC2)c2cc(Cl)ccc2n1)c1ccccc1OC(F)(F)F	·	–	–[9.04 µM]	·	·	·
CCc1cccc(CC)c1NC(=O)c1c(C)oc2ccc(O)c(CN3CCCC3)c12	·	?	?	–	–	·
Cc1cc(C)cc(C(=O)OCC(=O)Nc2ncccn2)c1	–	–	–	–	–	–
CC1CCN(S(=O)(=O)c2ccc3c(ccn3CCC(=O)NCc3ccccc3F)c2)CC1	·	?	16.4µM	–	–	·
CC(C)c1ccc(NC(=S)Nc2ccc(OC(F)(F)F)cc2)cc1	–	23µM	18µM	–	–	–
COc1ccc(C(CC(=O)NCc2ccccc2Cl)N2Cc3ccccc3C2=O)cc1OC (centres undefined)	·	?	–	–	–	·
COc1ccc(CNC(=O)COc2ccc(S(=O)(=O)N3CCOCC3)cc2C)cc1	–	–	–	–	–	–
c1cnc2[nH]ccc2c1	·	–	–	–	–	·
O=[N+]([O-])c1ccc(N/N=C/c2ccccc2O)cc1	–	8.2µM	13µM	–	?	?
Cc1nn(Cc2ccc(C(=O)N3c4ccc(F)cc4CCC3C)o2)c(C)c1Br (centres undefined)	–	16µM	21µM	–	?	–
Oc1ccc(C[C@@H](CN2CCCC2CN2C(=S)NC[C@@H]2Cc2ccccc2)N2C[C@H](Cc3ccccc3)N(CC3CCCCCC3)C2=S)cc1 (some centres undefined)	–	?	?	·	·	–
COc1ccc(Cc2nc3ccccc3n2Cc2ccccc2F)cc1	·	?	?	–	?	·
CCOC(=O)c1c(NC(=O)C2COc3ccccc3O2)sc2c1CCN(Cc1ccccc1)C2 (centres undefined)	–	–	23µM	–	–	–
COc1ccc(S(=O)(=O)N(CCc2ccccc2)CC(=O)Nc2cccc(OC)c2)cc1	·	18µM	?	–	–	·
CN1C[C@@H]2[C@@H]3C(=O)N(Cc4ccccc4)C(=O)[C@@H]3[C@](Cc3ccccc3)(C1=O)N2C(=O)c1ccc(Cl)cc1	–	–	?	–	–	–
O=C(COc1ccc(Cl)cc1)Nc1ccc2[nH]ncc2c1	–	21µM	?	–	–	–
Cc1ccc2[nH]c(=O)c(CN(Cc3ccccc3)Cc3nnnn3Cc3ccccc3)cc2c1	·	13µM	?	–	–	·
CCOC(=O)C1=C(N)Oc2cc(O)ccc2C1c1ccc(F)cc1F (centres undefined)	–	–	–	–	?	–
O=C(CC[C@H]1O[C@@H](n2ccc(=O)[nH]c2=O)[C@H](O)[C@@H]1O)NCC1CCCO1 (some centres undefined)	–	–	–	–	–	–
COc1cccc(-n2c(=O)c3sccc3n(Cc3cc(=O)n4cc(Cl)ccc4n3)c2=O)c1	·	–	–	–	?	·
CCNc1ncc2nc(-c3ccccc3)c(=O)n(CCC#N)c2n1	·	–	–	·	·	·
COc1cc2c(cc1OC)C(c1c(Cl)cccc1Cl)=NCC2	–	0.23µM	0.26µM	–	?	?

From PubChem
